# BAZ2B inh = qHTS Assay for Inhibitors of BAZ2B. AID 504333, 2011. 4.4% of 360,000 active. Potency, µM (series often up to 114 µM), without a hit: top-dose activity change, negative = inhibition, usual class: inhibitors. AlphaScreen BAZ2B-H3K14Ac peptide displacement. Bromodomain adjacent to zinc finger domain protein 2B (Homo sapiens), Q9UIF8; also: potency is read from the fitted curve at half-maximal effect; % is scaled to controls: 0 for no effect and ±100 for the full control effect; nearly all actives have a fitted effect of over 60% in size
#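 Protein-peptide AlphaScreen: BAZ2B 50 nM, b-H3K14Ac 50 nM, 1x PBS pH 7.4 + 0.01% Tween-20. Preincubation 30 min RT; cpd 30 min RT (top 110 uM); beads 20 min RT, light-protected.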
# G9a inh = qHTS Assay for Inhibitors of Histone Lysine Methyltransferase G9a | Potency, µM (highest dose often 102 µM), without a hit: top-dose activity, negative = inhibition, most hits filed as inhibitors | 8.8% of 350,000 active | G9a H3K9 monomethylation, AlphaScreen, 2 h | Histone-lysine N-methyltransferase EHMT2 (Homo sapiens), Q96KQ7; also: potency is read from the fitted curve at half-maximal effect; % is scaled to controls: 0 for no effect and ±100 for the full control effect; nearly all actives have a fitted effect of over 75% in size
#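 AlphaScreen detection with an anti-monomethyl H3K9 antibody quantified product after a 2 h room-temperature reaction containing 500 nM biotinylated H3K9 peptide, 20 µM SAM and 20 nM enzyme, which had been preincubated 15 min with compound.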
# JMJD2A Tudor = qHTS Assay for Inhibitors of JMJD2A-Tudor Domain; Lysine-specific demethylase 4A (Homo sapiens), O75164; Potency, µM (doses to about 114 µM), inactives show top-dose activity change, negative = inhibition, hits mostly inhibitors; 4.4% of 390,000 active; AID 504339, 2011; AlphaScreen JMJD2A-Tudor / H3K4me3 peptide binding; also: potency is read from the fitted curve at half-maximal effect; % is scaled to controls: 0 for no effect and ±100 for the full control effect; nearly all actives have a fitted effect of over 50% in size
# PLK1 PBD inh = qHTS for Inhibitors of PLK1-PDB (polo-like kinase 1 - polo-box domain): Primary Screen; Plk1 PBD binding of FITC phosphopeptide, fluorescence polarization; 2.8% of 360,000 active; AID 720504, 2013; Potency, µM, inactives show max response, negative = inhibition, usual class: inhibitors; also: potency is read from the fitted curve at half-maximal effect; series mostly up to about 57 µM; % is scaled to controls: 0 for no effect and ±100 for the full control effect; nearly all actives have a fitted effect of over 65% in size
# Target sequence (P53350 whole entry, looked up, the tested form may be a part): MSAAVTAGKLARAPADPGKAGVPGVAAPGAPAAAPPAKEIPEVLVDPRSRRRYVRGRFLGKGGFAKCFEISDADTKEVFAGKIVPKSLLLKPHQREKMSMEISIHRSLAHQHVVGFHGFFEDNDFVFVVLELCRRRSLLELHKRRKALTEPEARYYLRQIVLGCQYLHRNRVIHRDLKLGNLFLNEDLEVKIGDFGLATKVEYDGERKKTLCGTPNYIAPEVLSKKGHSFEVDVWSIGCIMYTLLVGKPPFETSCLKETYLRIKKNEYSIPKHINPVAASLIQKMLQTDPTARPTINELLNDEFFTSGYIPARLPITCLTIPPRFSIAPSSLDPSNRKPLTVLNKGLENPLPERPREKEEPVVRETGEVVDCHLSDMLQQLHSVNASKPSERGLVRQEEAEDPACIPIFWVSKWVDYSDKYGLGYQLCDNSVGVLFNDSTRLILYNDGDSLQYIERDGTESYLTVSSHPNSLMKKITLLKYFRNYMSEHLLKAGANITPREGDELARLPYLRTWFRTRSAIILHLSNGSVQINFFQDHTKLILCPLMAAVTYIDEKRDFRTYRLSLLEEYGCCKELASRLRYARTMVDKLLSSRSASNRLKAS
# PI5P4Ka inh = qHTS for Inhibitors of phosphatidylinositol 5-phosphate 4-kinase (PI5P4K); PI5P4Kalpha enzyme, ADP-Glo luminescence, 60 min; active compounds read low; max response, %; 1.2% of 330,000 active; active = max response of -50% or lower; inconclusive = between -30% and -50%; inactive = -30% or higher; also: value at the top dose of about 77 µM; % is scaled to controls: 0 for no effect and ±100 for the full control effect
#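 ADP-Glo luminescence end-point read after a 60 min room-temperature kinase reaction of PI5P4Kalpha plus substrate, initiated with ATP at 5 microM final. Buffer: 0.038 M HEPES pH 7.4, EGTA, 0.1% CHAPS, 5% DMSO.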
# HP1b binding inh = HTS for Inhibitors of HP1-beta Chromodomain Interactions with Methylated Histone Tails; Potency, µM (series often up to 114 µM), for inactives: at the highest dose activity change, negative = inhibition, actives largely listed as inhibitors; AlphaScreen HP1-beta / biotin-H3K9me3 peptide binding; 0.56% of 390,000 active; Chromobox protein homolog 1 (Homo sapiens), P83916; also: potency is read from the fitted curve at half-maximal effect; nearly all actives have a fitted effect of over 70% in size
# Target sequence (P83916 whole entry, looked up): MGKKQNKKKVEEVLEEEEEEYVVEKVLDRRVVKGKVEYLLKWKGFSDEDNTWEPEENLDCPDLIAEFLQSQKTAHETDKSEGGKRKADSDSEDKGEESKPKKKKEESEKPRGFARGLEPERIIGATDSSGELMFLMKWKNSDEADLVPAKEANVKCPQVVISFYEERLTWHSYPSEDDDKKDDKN
#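 AlphaScreen: HP1-beta (50 nM) preformed 30 min with biotin-H3(1-18)K9me3 peptide (50 nM) in PBS pH 7.4, 0.01% Tween-20. Compound added for 30 min at RT, then streptavidin donor/nickel chelate acceptor beads (10 ug/mL) for 30 min.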
# * hit, by the source's call; ? = inconclusive; . = no result given; [ ] = remark or other dose. Sampled rows, rich in hits. Any-hit rate of the full collection: about 12%. Unless noted, calls follow the shape of the dose curve; as a rule, active = well fitted curve in the direction sought with a large enough effect; inconclusive = small, poorly fitted or top-dose-only effect, or another doubt; inactive = no such curve, though single readings can be large; an effect the other way counts as inactive or inconclusive.
SMILES,BAZ2B inh,G9a inh,JMJD2A Tudor,PLK1 PBD inh,PI5P4Ka inh,HP1b binding inh
Cn1c(/C(C#N)=C/c2cccc(O)c2)nc2ccccc21,-19.3%,-23.8%,22.4µM*,26.7µM*,8.4,?
Cc1ccc(S(=O)(=O)Oc2ccc(C(c3c(C)[nH][nH]c3=O)c3c(C)[nH][nH]c3=O)cc2)cc1,-8.9%,-72.1%,-35.8%,?,.,-0.9%
COCCCN(C(=O)CSc1nc2ccccc2c(=O)n1C)c1c(N)n(Cc2ccccc2)c(=O)[nH]c1=O,.,.,-7.6%,-6.5%,-1.8,49.7%
Cc1ccc(NC(=O)C2CCCN2c2nn3c(=O)cc(C)nc3s2)cc1 (centres undefined),-3.4%,8.9%,-5.6%,-3.0%,0.1,72.5%
COc1cccc(NC(=S)/C(=C(\[O-])c2ccc(OC(F)F)cc2)[n+]2ccccc2)c1,-30.8%,17.8µM*,-29.9%,-24.6%,0.7,4.0%
O=C(Nc1cccc(-c2nc3ncccc3o2)c1)c1ccc2c(c1)OCO2,.,.,?,26.7µM*,-0.3,-13.7%[57 µM]
COc1ccc(C(=O)NC(=S)N(C)C2CCCCC2)cc1,-37.4%,79.4µM*,-11.0%,-24.0%,?,41.0%
CCCOc1ccc(C(=O)N(Cc2ccc(N(C)C)cc2)CC2CCCO2)cc1 (centres undefined),39.8µM*,11.2µM*,39.8µM*,.,.,?
COCCNC(=S)N/N=C/c1c2ccccc2cc2ccccc12,2.0%,79.4µM*,15.5%,?,-1.1,92.9%
COc1ccc(N2CCN(C(C)C(=O)N3CC(C)OC(C)C3)CC2)cc1 (centres undefined),56.2µM*,44.7µM*,0.891µM*,-14.3%,3.0,?
COC(=O)c1cc(S(=O)(=O)N2CCN(c3ccc(C(C)=O)cc3)CC2)cn1C,-9.4%,.,1.0%,5.2%,0.8,13.4%[57 µM]
O=S(=O)(c1cccc(-c2n[nH]c(=S)n2Cc2ccccc2)c1)N1CCOCC1,-16.1%,.,20µM*,-9.7%,-0.1,20.6%
Cc1cccc(C(=O)NC2CCN(C(=O)Nc3ccccc3C)CC2)c1,3.5%,-1.9%,0.7%,-11.3%,-6.7,10.5%
CCC(=O)Nc1ccccc1-c1nc2ccccc2n(C(C)C(=O)Nc2ccc(OC)cc2)c1=O (centres undefined),0.0%,-7.4%[59 µM],-11.9%,.,.,36.0%
COc1ccc(CN(C)CC(=O)Nc2ccccc2C(F)(F)F)cc1,8.5%,60.1%,29.6%,-1.1%,4.7,105.8%
CC(=O)C1=C(O)C(=O)N(Cc2cccnc2)C1c1ccccc1Cl (centres undefined),-7.8%,-7.2%[59 µM],-33.0%,0.9%,9.3,25.4%
Cn1cc(CN(C(=O)Nc2ccccc2)C2CCCCC2)c2ccccc21,.,?,?,.,.,-8.7%
Cc1coc(C)c1C(=O)CC1(O)C(=O)N(Cc2ccccc2)c2ccccc21 (centres undefined),?,-39.3%[59 µM],89.1µM*,26.7µM*,-10.8,?
CCOc1cc(CNc2ccc(OC)cc2)cc(Br)c1OCC(=O)NC(C)(C)C,17.8µM*,?,22.4µM*,0.0%,.,?
Cc1cc(=O)oc2cc(O)ccc12,.,38.9%[21.5 µM],-10.2%,6.9%,0.2,40.8%
N#CC1=C(N)SC(C(=O)c2ccccc2)C1c1cccs1 (centres undefined),-38.8%,?,-2.3%[57.1 µM],-29.2%,-3.6,20.0%
COC(=O)COc1cccc(NC(=O)C(c2ccccc2)c2ccccc2)c1,9.8%,.,-8.2%,-10.4%,-5.4,32.8%
CC(=O)N1c2ccc(Cl)cc2C2C=CCC2C1c1cccc2ccccc12 (centres undefined),-32.7%,12.6µM*,-35.4%,-4.8%,-7.8,3.8%
COc1cccc(C(=O)NC2CC3CCCC(C2)N3CC(=O)Nc2ccccc2)c1 (centres undefined),?,-14.6%[12.7 µM],-29.8%[57.1 µM],-19.4%,-28.5,52.2%
COc1ccc(NC(=O)C(C)N(c2ccccc2)S(C)(=O)=O)cc1 (centres undefined),-2.2%,-35.6%[59 µM],-6.2%,.,.,23.8%
SMILES,BAZ2B inh,G9a inh,JMJD2A Tudor,PLK1 PBD inh,PI5P4Ka inh,HP1b binding inh
Cc1ccc(C(=O)Oc2oc(-c3ccccc3)nc2C=Nc2ccc(N(C)C)cc2)cc1,45.5%,61.3%[59 µM],-14.5%,72.0%,-1.6,37.2%
Cn1c(=O)c2cc(S(=O)(=O)NCCC(=O)N3CC=C(c4ccccc4)CC3)ccc2n(C)c1=O,-24.8%,-23.5%,-5.1%,-10.5%,.,29.0%
O=C(NNC(=S)Nc1ccccc1Cl)c1ccccc1,1.8%,.,-16.0%,-16.8%,4.3,9.8%
O=C(NCCO)c1c(O)c2cccc3c2n(c1=O)CC3,-35.0%,?,56.2µM*,-7.5%,11.6,17.0%
COCCCNc1nc2c(c(=O)[nH]c(=O)n2C)n1CC(O)COc1ccccc1C (centres undefined),-4.3%,-20.3%,-29.7%,23.8µM*,1.3,-4.8%
COc1ccc(-c2sc3ccc(OC)cc3c2C#CCCO)cc1,0.4%,35.5µM*,-7.0%,-5.7%,33.2,45.8%
CC(C)CN(CC(C)C)C(=O)CC(=O)NC(=O)c1ccc(Cl)cc1,89.1µM*,-5.0%[59 µM],16.1%,-0.3%,0.1,20.6%
COc1ccc(CNC(=O)CN2CCN(S(=O)(=O)c3cc(Br)ccc3Br)CC2)cc1OC,-3.9%,50.1µM*,-27.0%,0.0%,2.4,6.2%
Nc1nc(-c2ccc3c(c2)CCC(=O)N3)cs1,-18.3%,44.7µM*,-12.4%,-6.9%,3.3,26.2%
Cc1ccc(C(=O)OCC(=O)NCc2cccc(Cl)c2)cc1S(=O)(=O)N1CCCCC1,10.2%,-24.1%,-24.7%,-7.6%,6.0,14.8%
Cc1ccc(CNC(=O)c2ccc3c(c2)NC(=O)C(CS(=O)(=O)Cc2cccc(C)c2)N3)cc1 (centres undefined),6.0%[57.1 µM],14.1µM*,-15.5%,.,.,46.7%
CN(C)S(=O)(=O)c1ccc(Cl)c(NC(=O)CN2CCc3ccccc3C2)c1,-38.6%,44.7µM*,-14.0%,-3.5%,2.6,55.0%
COc1ccc(/C=C/C(=O)N/C(=C\c2ccco2)C(=O)NCCc2nc3ccccc3[nH]2)cc1,?,44.7µM*,?,2.4%,-2.9,-10.7%
Cc1ccccc1-c1nc(CS(=O)CC(=O)NC(C)CCc2ccccc2)c(C)o1 (centres undefined),?,70.8µM*,-31.1%,?,-0.4,20.0%
